# LASV entry inh – inhibitors of Lassa virus binding or cell entry; Lassa virus pseudotype entry inhibition, cell reporter; 300,000 tested, 1.2% active; Potency, µM (titrated, usually from 37.9 µM), for inactives: at the top dose activity change, negative = inhibition, actives largely listed as inhibitors; calls by dose curve; tested in HEK293 cells; further: potency means the concentration at half of the fitted maximal effect; on the % scale 0 is the no-effect control and ±100 the full control effect; nearly all actives have a fitted effect of over 50% in size
# HCMV antiviral – human cytomegalovirus inhibition; AID 1259415; activity change, negative = inhibition, % at 57.5 µM; 410,000 tested, 4.5% active; HFF cells, HCMV-luciferase reporter, 72 h; active compounds read low; in the data active means activity change below about -60%; inconclusive means no clear call, values can overlap the other calls; inactive means above about -39%; further: on the % scale 0 is the no-effect control and ±100 the full control effect
#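 Steps: HFFs plated, 16 h 37C; compounds added; HCMV-luciferase added to MOI 1 PFU/cell; 72 h 37C; OneGlo reagent, 5 min room temperature; luminescence read, normalized to controls.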
# SARS PLP yeast – blocks SARS-CoV papain-like protease in a yeast assay; S. cerevisiae expressing SARS-CoV PLpro, growth rescue; Potency, µM (top dose mostly 32.9 µM), for inactives: top-dose activity, positive = growth rescue, hits mostly activators; 330,000 tested, 0.19% active; AID 485353; calls by dose curve; further: potency means the concentration at half of the fitted maximal effect; 0% is about no effect; nearly all actives have a fitted effect of over 55% in size
# MARV entry inh – Marburg virus entry inhibition; 300,000 tested, 1.8% active; Marburg virus pseudotyped entry inhibition, cell reporter; Potency, µM (series often up to 37.8 µM), for inactives: at the highest dose activity change, negative = inhibition, usual class: inhibitors; AID 540276; calls by dose curve; tested in HEK293 cells; further: potency means the concentration at half of the fitted maximal effect; on the % scale 0 is the no-effect control and ±100 the full control effect
# HCV inh – inhibitors of hepatitis C virus infection | AID 651820 | 340,000 tested, 3.4% active | Potency, µM (doses to about 41.8 µM), inactives show at the top dose activity change, negative = inhibition, actives largely listed as inhibitors | Huh7.5.1 HCVcc-Cre infection, luciferase reporter, 44 h; active means well fitted inhibition curve with a large enough effect; inconclusive means small, poorly fitted or top-dose-only effect, or another doubt; inactive means no such curve, though single readings can be large or run the other way; further: potency means the concentration at half of the fitted maximal effect; on the % scale 0 is the no-effect control and ±100 the full control effect
#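 Seed cells (1,000/well) for 4 h; treat with compound and infect with HCVcc-Cre, moi about 0.5. Incubate 44 h, then detect luciferase activity.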
# FMDV inh – foot and mouth disease virus antiviral activity; AID 1159524; 410,000 tested, 1.2% active; Potency, µM (doses to about 57.9 µM), for the others: at the top dose activity change, negative = inhibition, hits mostly inhibitors; FMDV antiviral cell-based qHTS; calls by dose curve; tested in HEK293T cells; further: read-out not given here; potency means the concentration at half of the fitted maximal effect; on the % scale 0 is the no-effect control and ±100 the full control effect; nearly all actives have a fitted effect of over 45% in size
# Active calls of the source: *; ? = inconclusive; / = no result given; + = active, no number; ! = not active in a repeat; [ ] = remark or other dose. An excerpt weighted towards active compounds, which were near 8% of everything screened.
SMILES,LASV entry inh,HCMV antiviral,SARS PLP yeast,MARV entry inh,HCV inh,FMDV inh
O=C(NCCn1cc(SCc2cccc(F)c2)c2ccccc21)c1cccc(C(F)(F)F)c1,0%[46.1 µM],-92*,/,?,/,?
COCCn1c(C)cc(C(=O)CSc2nnnn2C2CCCC2)c1C,1.3µM*,?,2%,?,-16%,13µM*
c1ccc2c(c1)[nH]c1c(C3=NCCC3)nccc12,/,-1,/,/,/,/
Cc1ccc(C(=O)NCCc2nnc3n2CCN(Cc2ccnc4ccccc24)CC3)c(C)c1,/,/,/,/,/,-7%
O=C(Nc1nnc(-c2ccc(F)cc2)o1)c1ccc(S(=O)(=O)N2CCOCC2)cc1,?,/,-4%,7.9µM*,-16%,-14%
CC1=CN(S(=O)(=O)c2ccc(C)cc2)C[C@@H]2[C@H]3CC[C@H](C3)[C@H]12,/,-37,-28%,/,4%,4%
CCN(CC)S(=O)(=O)c1ccc(C(=O)NC2CC(=O)N(c3ccc4c(c3)OCCO4)C2)cc1 (stereo not drawn),-9%[46.1 µM],-6,/,/,/,-27%
CN(C(=O)COC(=O)c1ccccc1NCc1ccco1)c1c(N)n(Cc2ccccc2)c(=O)[nH]c1=O,-30%,-9,0%,-30%[46.1 µM],-20%,-17%
O=C(Nc1cccc(F)c1)c1ccc(-c2cccnc2)c2ccoc12,/,/,/,/,/,-57%
COc1ccc(CCNc2nnc(Sc3nnnn3-c3ccccc3)s2)cc1OC,-21%,-98*,-6%,?,14µM*,28µM*
Nc1ncnc(N2CCc3ccccc32)c1[N+](=O)[O-],17%,-83*,-1%,21%,-9%,-16%
Cc1cc(O)c2c(C)c(CC(=O)N3CCN(C(=O)C4COc5ccccc5O4)CC3)c(=O)oc2c1 (stereo not drawn),/,-22,10%,/,?,-16%
O=C(Nc1cccc(Cl)c1)Nc1nnc(CC2=CCCCC2)s1,8%,-98*,-2%,17%,?,?
Cc1ccc(S(=O)(=O)N2CCN(C(=O)NCc3ccc(F)cc3)CC2)c(C)c1,-11%,-71*,-1%,?,-22%,-16%
Cc1ccc(-c2c[n+]3c(n2-c2ccccc2)SCC3)cc1,/,-73*,-1%,/,?,?
C=C(CO[C@@H]1C=C[C@@H](c2ccccc2)O[C@@H]1COC)c1ccccc1,/,/,/,-4%[14.2 µM],/,/
Nc1nonc1-c1nc2cnccc2n1C1CCCCC1,-15%,/,/,/,/,/
COC(=O)[C@@H]1[C@H](CCc2ccccc2)NC(=O)N(Cc2ccccc2)[C@H]1C,?,/,/,-24%[14.2 µM],/,/
COc1ccc(-c2cc(C(F)(F)F)n3nc(C(=O)N4CCCCC4)cc3n2)cc1OC,?,-36,11%,?,?,-23%
COCC(=O)N1[C@@H]2Cn3c(ccc(Br)c3=O)[C@H]1[C@@H](C(=O)OC)[C@@H]2CO,/,-8,/,/,/,/
COCCn1c(SCC(=O)c2c(-c3ccccc3)n(C)c3ccccc23)nnc1-c1ccncc1,-5%,-36,1%,?,?,-9%
Cn1c(-c2ccccn2)[n+](C)c2ccccc21,8%[46.1 µM],-13,1%,20%[46.1 µM],-12%,28%
CC(=O)C1=CN(CCc2c[nH]c3ccccc23)C(=O)NC1c1ccccc1 (stereo not drawn),/,/,/,3%[14.2 µM],/,/
CCN(CC)S(=O)(=O)c1ccc(/C=C/C(=O)Nc2ccc(N3CCOCC3)cc2)cc1,/,-83*,-1%,-6%,13µM*,?
CCOc1cccc(/C=N/NC(=S)Nc2cc(S(=O)(=O)N3CCOCC3)ccc2N2CCOCC2)c1O,?,-79*,20%,?,?,?
SMILES,LASV entry inh,HCMV antiviral,SARS PLP yeast,MARV entry inh,HCV inh,FMDV inh
Cc1cccc(NC(=S)/N=C(\N)Nc2nc(C)c3ccc(C)cc3n2)c1,?,-33,28%,11µM*,2µM*,-24%
COCCCNCCC(CCC(C)C)c1ccc2c(c1)OCO2 (stereo not drawn),?,11,-2%,?,14µM*,19%
Cc1ccc(S(=O)(=O)C2(S(=O)(=O)c3ccc(C)cc3)CC2)cc1,?,-24,-8%,11µM*,2%,?
N#Cc1cc2sc3nc4ccccc4n3c2cc1C#N,/,/,2%,-2%,7%,/
Cc1ccc(S(=O)(=O)n2nc(-c3ccco3)nc2NCc2ccccc2Cl)cc1,12%[46.1 µM],8,/,3%[46.1 µM],/,72%
O=C(C1CCCN(S(=O)(=O)Cc2ccccc2)C1)N1CCC(Cc2ccccc2)CC1 (stereo not drawn),-17%,-5,-14%,-28%,?,40µM*
O=C1C2CCCN2C(c2ccccc2)N1c1ccc(F)cc1 (stereo not drawn),/,-24,-4%,1%,18%,-20%
COc1ccccc1CNC(=O)c1cc(C(C)=O)c[nH]1,2%[46.1 µM],102,-1%,-9%[46.1 µM],-3%,-17%
CCCCN(C(=O)Cc1ccc([N+](=O)[O-])cc1)C(C(=O)Nc1c(C)cccc1C)C(=O)c1ccc(OC)cc1 (stereo not drawn),/,-29,/,/,/,/
CCOC(=O)c1c(C)[nH]c(C)c1S(=O)(=O)N1CCN(c2ccccc2OC)CC1,-3%[46.1 µM],36,/,/,/,20%
Cc1nnc(SC(C)C(=O)Nc2ncc(Cl)cc2Cl)n1Cc1ccccc1 (stereo not drawn),5%,-29,2%,15%,13%,-8%
CNC(=O)Oc1ccc2c(c1)[C@]1(C)CCN(C)[C@@H]1N2C,-7%,-18,-13%,0.28µM*!,1%[8.37 µM],0%
COc1cc(C(=O)OCC(=O)NCc2ccc(F)cc2)ccc1OCC(C)C,?,-17,1%,-23%,/,-16%
O=C(CN1C(=O)CCc2cc(S(=O)(=O)N3CCOCC3)ccc21)NCc1ccccc1,-4%[46.1 µM],8,/,/,/,-2%
C[C@H](Nc1nc(Br)cnc1N)c1ccccc1,/,11,/,/,/,/
Cc1cccc2c1-c1sc(C(=O)NCCc3ccc(Cl)cc3)cc1CO2,/,-87*,/,-24%[46.1 µM],/,0%
CC[C@H](CC[C@@H](C)[C@H]1CC[C@H]2[C@@H]3CC=C4C[C@@H](O)CC[C@]4(C)[C@H]3CC[C@]12C)C(C)C,/,/,/,/,/,-10%
Cc1ccc(S(=O)(=O)CCc2nc3ccccc3[nH]2)cc1C,/,-27,0%,-21%[46.1 µM],-6%,12%
CN1CC2=Cc3ccccc3OC23Oc2ccccc2C=C3C1,?,-80*,1%,?,-28%,?
O=c1c2ccccc2nc(/C=C/c2cccc3ccccc23)n1-c1ccccc1Cl,-13%[46.1 µM],?,/,/,/,22µM*
CC(=O)Oc1cc2c(C(=O)NCc3ccncc3)c(C)oc2c2ccccc12,/,6,-2%,/,11µM*,-6%
Cc1cc(C)n(-c2nc3sc4c(c3c(=O)[nH]2)CCCC4)n1,/,/,-5%,0%,/,/
CC(=O)N1c2ccc(S(=O)(=O)N3CCC(C(=O)Nc4cccc(C)n4)CC3)cc2CC1C (stereo not drawn),/,-87*,7%,/,1.3µM*,-19%
CN1CCN(CC/C=C2/c3ccccc3Sc3ccc(S(=O)(=O)N(C)C)cc32)CC1,/,-19,-1%,4µM*!,?,-5%
Cc1ccc(CNC(=O)c2cnc(N3CCCCC3)c3ccccc23)cc1,-5%[46.1 µM],10,/,/,/,-24%

# Screening results as filed in PubChem.
